Drawing on PubChem BioAssay (NCI), this text covers growth inhibition for ten compounds.

Assay [1] can be described thus: NCI Yeast Anticancer Drug Screen. Data for the rad50 strain (AID 155).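 Note: 0% = growth of vehicle-only cultures of the same strain.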 The conditions noted are these: S. cerevisiae rad50 strain growth inhibition, hits give high values. In short, it runs like this: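 Cells are treated with compound, grown, and their growth is then scored against vehicle-only cultures of the same repair-deficient yeast strain.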
Assay [2] can be described thus: NCI Yeast Anticancer Drug Screen. Data for the mec2-1 strain (AID 157). Conditions: S. cerevisiae mec2-1 strain, hits give high values. In short, it runs like this:
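Test agents were screened against the mec2-1 yeast strain, with defined DNA repair or cell cycle alteration. Growth was scored as inhibition against vehicle-only controls.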

Assay [3] is described as follows: NCI Yeast Anticancer Drug Screen. Data for the sgs1 mgt1 strain (AID 161).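 Note: 0% = growth of cultures given vehicle only.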 Conditions: S. cerevisiae sgs1 mgt1 strain, hits give high values. In short, it runs like this: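 Genetically altered yeast, compound exposure, growth inhibition relative to vehicle.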
Assay [4] can be described thus: NCI Yeast Anticancer Drug Screen. Data for the cln2 rad14 strain (AID 165).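 Note: 0% = growth equal to vehicle treated cultures.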 Conditions: S. cerevisiae cln2 rad14 strain, hits give high values. A digest of the protocol: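 Growth of compound-exposed yeast (cln2 rad14 genotype) measured and expressed as inhibition relative to vehicle.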
Assay [5] in a line: NCI Yeast Anticancer Drug Screen. Data for the bub3 strain (AID 167). The conditions noted are these: S. cerevisiae bub3 mutant strain, hits give high values. In short, it runs like this:
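Part of a panel of yeast mutants defective in DNA damage repair or cell cycle regulation. Each strain is grown with compound, and inhibition is calculated relative to solvent-treated cultures.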

A short description of assay [6]: NCI Yeast Anticancer Drug Screen. Data for the mlh1 rad18 strain (AID 175). Conditions: S. cerevisiae mlh1 rad18 strain growth inhibition, hits give high values. A digest of the protocol: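 In this whole-cell yeast screen, a strain with altered DNA damage repair is challenged with compound, and its growth is measured against matched vehicle-treated controls.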
The mark [7] stands for this setting: at 5.0 µM (retest, dose inferred, filed as 0.5).
[8] abbreviates: at 50.0 µM (retest, dose inferred, filed as 5.0).

Molecules are shown by their SMILES. Compounds without any hit were thinned out: in the full panel of roughly 79,000, 15% have a hit. A number with no mark means an inactive call. Activity calls are given as the source filed them. Cut-off read from the data, not from the text of the source: active = growth inhibition above about 70%; inactive = the rest.

Consider `O=S(=O)(Nc1ccc2ccc3cccc4ccc1c2c34)c1ccccc1`, for which the growth inhibition in assay [1] (setting [7]) is 7%; in assay [1] (setting [8]) it was 25%; in assay [1] (at 50.0 µM), 57.6%; in assay [2] (setting [7]), 3%; in assay [2] (setting [8]), 12%; in assay [2] (at 50.0 µM), 34.9%. In addition, the growth inhibition in assay [3] (setting [7]) is 6%; in assay [3] (setting [8]), 45%; in assay [3] (at 50.0 µM), 62.2%; in assay [4] (setting [7]), -8%; in assay [4] (setting [8]) it was -7%; in assay [4] (at 50.0 µM), 17.6%. For the same compound, the growth inhibition is -4% in assay [5] (setting [7]); 19% in assay [5] (setting [8]); 56.9% in assay [5] (at 50.0 µM); 6% in assay [6] (setting [7]); 55% in assay [6] (setting [8]); 71.2% (active) in assay [6] (at 50.0 µM).
As for `N#CCCN(C(=S)Nc1cccc(C(F)(F)F)c1)C1CCCCC1`, the growth inhibition was -1% in assay [1] (setting [7]); 69% in assay [1] (setting [8]); 75.3% (active) in assay [1] (at 50.0 µM); 3% in assay [2] (setting [7]); 87% (active) in assay [2] (setting [8]); 75% (active) in assay [2] (at 50.0 µM). Also, the growth inhibition was -1% in assay [3] (setting [7]); 87% (active) in assay [3] (setting [8]); 82.4% (active) in assay [3] (at 50.0 µM); -1% in assay [4] (setting [7]); 46% in assay [4] (setting [8]); 41.1% in assay [4] (at 50.0 µM). Besides, the growth inhibition in assay [5] (setting [7]) is 1%; in assay [5] (setting [8]), 81% (active); in assay [5] (at 50.0 µM) it was 76.2% (active); in assay [6] (setting [7]), 1%; in assay [6] (setting [8]), 89% (active); in assay [6] (at 50.0 µM), 61.2%.
As for `C=C1C(=O)O[C@@H]2C[C@@]3(C)CCC[C@H](C)C3=C[C@H]12`, the growth inhibition was 11% in assay [1] (setting [7]); 91% (active) in assay [1] (setting [8]); 50.5% in assay [1] (at 50.0 µM); 23% in assay [2] (setting [7]); 98% (active) in assay [2] (setting [8]); 67.2% in assay [2] (at 50.0 µM). Also, the growth inhibition in assay [3] (setting [7]) is 24%; in assay [3] (setting [8]), 98% (active); in assay [3] (at 50.0 µM), 81.7% (active); in assay [4] (setting [7]), 6%; in assay [4] (setting [8]), 64%; in assay [4] (at 50.0 µM) it was 41.5%. Moreover, the growth inhibition in assay [5] (setting [7]) was 4%; in assay [5] (setting [8]), 95% (active); in assay [5] (at 50.0 µM), 81.3% (active); in assay [6] (setting [7]), 14%; in assay [6] (setting [8]), 96% (active); in assay [6] (at 50.0 µM), 68.5%.
Turning to `O=C(Cc1nc2ccccc2s1)C(=O)Nc1ccc(Cl)cc1`, the growth inhibition in assay [1] (setting [7]) is 2%; in assay [1] (setting [8]), 4%; in assay [1] (at 50.0 µM) it was 8%; in assay [2] (setting [7]) it was -1%; in assay [2] (setting [8]) it was 2%; in assay [2] (at 50.0 µM), 23.1%. Also, the growth inhibition in assay [3] (setting [7]) is 4%; in assay [3] (setting [8]), 0%; in assay [3] (at 50.0 µM), 17.5%; in assay [4] (setting [7]), 2%; in assay [4] (setting [8]), 2%; in assay [4] (at 50.0 µM), 75% (active). In addition, the growth inhibition in assay [5] (setting [7]) was 5%; in assay [5] (setting [8]) it was -2%; in assay [5] (at 50.0 µM) it was 63.5%; in assay [6] (setting [7]), 1%; in assay [6] (setting [8]), 7%; in assay [6] (at 50.0 µM) it was 3.3%.
For the compound `CCOc1cnn(-c2ccccc2)c(=O)c1SCc1ccc(Cl)c(Cl)c1`, the growth inhibition was -4% in assay [1] (setting [7]); 27% in assay [1] (setting [8]); 37.5% in assay [1] (at 50.0 µM); -3% in assay [2] (setting [7]); 56% in assay [2] (setting [8]); 8.95% in assay [2] (at 50.0 µM). The growth inhibition in assay [3] (setting [7]) is 2%; in assay [3] (setting [8]) it was 73% (active); in assay [3] (at 50.0 µM) it was 65.8%; in assay [4] (setting [7]), -11%; in assay [4] (setting [8]) it was 44%; in assay [4] (at 50.0 µM), 53.1%. Also, the growth inhibition in assay [5] (setting [7]) was 4%; in assay [5] (setting [8]), 82% (active); in assay [5] (at 50.0 µM), 40.3%; in assay [6] (setting [7]) it was -4%; in assay [6] (setting [8]), 56%; in assay [6] (at 50.0 µM), 32.4%.
For `Nc1cccc2c(O)cccc12`, the growth inhibition in assay [1] (setting [7]) was -1%; in assay [1] (setting [8]), 21%; in assay [1] (at 50.0 µM), 21.6%; in assay [2] (setting [7]), 3%; in assay [2] (setting [8]), 18%; in assay [2] (at 50.0 µM) it was 9.3%. For the same compound, the growth inhibition is -1% in assay [3] (setting [7]); 15% in assay [3] (setting [8]); 20.8% in assay [3] (at 50.0 µM); 2% in assay [4] (setting [7]); 12% in assay [4] (setting [8]); 44.2% in assay [4] (at 50.0 µM). Further, the growth inhibition in assay [5] (setting [7]) was 2%; in assay [5] (setting [8]) it was 15%; in assay [5] (at 50.0 µM) it was 8.55%; in assay [6] (setting [7]), -2%; in assay [6] (setting [8]), 28%; in assay [6] (at 50.0 µM), 50.2%.
Take `Nc1cccc2c1C(=O)c1cccc(Cl)c1C2=O`: the growth inhibition was 31% in assay [1] (setting [7]); 83% (active) in assay [1] (setting [8]); 87.7% (active) in assay [1] (at 50.0 µM); 3% in assay [2] (setting [7]); 16% in assay [2] (setting [8]); 11.8% in assay [2] (at 50.0 µM). In addition, the growth inhibition was 0% in assay [3] (setting [7]); 14% in assay [3] (setting [8]); 21.1% in assay [3] (at 50.0 µM); 1% in assay [4] (setting [7]); 2% in assay [4] (setting [8]); -82% in assay [4] (at 50.0 µM). Also, the growth inhibition was 5% in assay [5] (setting [7]); 21% in assay [5] (setting [8]); 58% in assay [5] (at 50.0 µM); 11% in assay [6] (setting [7]); 30% in assay [6] (setting [8]); 50.3% in assay [6] (at 50.0 µM).
For `Cc1ccc(C2=CC(=O)/C(=C\C(=O)c3ccc(Cl)cc3)O2)cc1`, the growth inhibition is 31% in assay [1] (setting [7]); 31% in assay [1] (setting [8]); 74.9% (active) in assay [1] (at 50.0 µM); 28% in assay [2] (setting [7]); 28% in assay [2] (setting [8]); 55.5% in assay [2] (at 50.0 µM). Besides, the growth inhibition was 17% in assay [3] (setting [7]); 17% in assay [3] (setting [8]); 71.2% (active) in assay [3] (at 50.0 µM); 38% in assay [4] (setting [7]); 38% in assay [4] (setting [8]); 57% in assay [4] (at 50.0 µM). The growth inhibition in assay [5] (setting [7]) was 22%; in assay [5] (setting [8]) it was 22%; in assay [5] (at 50.0 µM), 49.5%; in assay [6] (setting [7]) it was 37%; in assay [6] (setting [8]), 37%; in assay [6] (at 50.0 µM) it was 58%.
In the case of `CN(C)C(=S)/N=c1\ssc(=S)n1C`, the growth inhibition in assay [1] (setting [7]) is 2%; in assay [1] (setting [8]) it was 0%; in assay [1] (at 50.0 µM), 86.7% (active); in assay [2] (setting [7]), 2%; in assay [2] (setting [8]), 4%; in assay [2] (at 50.0 µM), 27.4%. For the same compound, the growth inhibition in assay [3] (setting [7]) is 2%; in assay [3] (setting [8]), -1%; in assay [3] (at 50.0 µM), 90.7% (active); in assay [4] (setting [7]), 1%; in assay [4] (setting [8]), 4%; in assay [4] (at 50.0 µM) it was 72.1% (active). Also, the growth inhibition was -1% in assay [5] (setting [7]); -1% in assay [5] (setting [8]); 87.8% (active) in assay [5] (at 50.0 µM); 0% in assay [6] (setting [7]); 6% in assay [6] (setting [8]); 84.8% (active) in assay [6] (at 50.0 µM).
On to `Cc1cccc(N=Nc2ccc(O)cc2)c1`, for which the growth inhibition was -152% in assay [1] (setting [7]); 98% (active) in assay [1] (setting [8]); 99.6% (active) in assay [1] (at 50.0 µM); -58% in assay [2] (setting [7]); 98% (active) in assay [2] (setting [8]); 99.5% (active) in assay [2] (at 50.0 µM). For the same compound, the growth inhibition in assay [3] (setting [7]) is -71%; in assay [3] (setting [8]), 98% (active); in assay [3] (at 50.0 µM) it was 99.4% (active); in assay [4] (setting [7]), -71%; in assay [4] (setting [8]) it was 98% (active); in assay [4] (at 50.0 µM), 98.6% (active). Moreover, the growth inhibition in assay [5] (setting [7]) is -72%; in assay [5] (setting [8]), 97% (active); in assay [5] (at 50.0 µM), 98.5% (active); in assay [6] (setting [7]), -154%; in assay [6] (setting [8]) it was 98% (active); in assay [6] (at 50.0 µM), 99.3% (active).
